Reference: PubChem BioAssay (NCI)
This is part of a sample that, as a whole, favours compounds with a hit. Of some 83,000 tested, about 20% had one in any assay.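 Cell lines were cultured in 96-well plates, exposed to a single compound concentration, and assessed for percent growth 48 hours later.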 Values without a mark were called inactive. Calls of active or inactive are those of the source. Rule for the calls: active = growth percent below 10; inactive = the rest.

test system: SF-268 CNS; assay: NCI-60 one-dose screen, 48 h (100 = growth as untreated, 0 = no growth, -100 = all killed); conditions: 10 µM unless noted

Row | SMILES | growth
1 | CCCCNC(=O)Oc1ccc(/C(=C(/C)Cc2ccc(OC)cc2)c2ccc(OCCN(CC)CC)cc2)cc1 | 86.2%
2 | Cc1nc2sc(C(=O)Nc3cccc(Br)c3)c(N)c2cc1C(O)c1ccccc1 (stereo not given) | 42.4%
3 | CCn1cc(C(=O)O)c(=O)c2cc(F)c(N3CCN(CC(=O)Nc4ccc(S(=O)(=O)Nc5nccc(C)n5)cc4)C(C)C3)c(F)c21 (stereo not given) | 98.3%
4 | C#CCOc1ccc2ncnc(Nc3ccc(NC(=O)C=C)cc3)c2c1 | 6.18% (active)
5 | Nc1ncnc2c1C(c1ccc(Br)cc1)c1sc3c(F)cccc3c1O2 (stereo not given) | 98.9%
6 | N#Cc1nc(-c2ccc(Cl)cc2)oc1S(=O)(=O)N1CCN(c2ccc(F)cc2)CC1 | 97.6%
7 | CCn1c(SCC(=O)N/N=C(\C)c2ccc(Cl)cc2)nc2c1c(=O)n(C)c(=O)n2C | 98%
8 | Cc1ccc(C2=Nc3c(N)ncnc3NC(c3cccc(Nc4ccnc5cc(C(F)(F)F)ccc45)c3)C2)cc1 (stereo not given) | 40.1%
9 | CCCCCCCCCCCCCCCCCCOc1ccccc1CC(=O)OCC[N+](C)(C)C | 15%
10 | CC(C)C1=NOC(=O)C1=Cc1cn(-c2ccccc2)nc1-c1ccc(F)cc1 | 91.2%
11 | O=C(NNC(=O)c1ccc(NC(=O)c2ccccn2)cc1)Nc1ccc([N+](=O)[O-])cc1 | 95.5%
12 | CSc1nc2ccccc2cc1/C=C1/C=C(c2ccccc2)NC1=O | 87.2%
13 | CC(C)c1ccc(-n2c(=S)[nH]c3sc4cc(O)ccc4c3c2=O)cc1 | 99.4%
14 | C=C1C(=O)O[C@H]2[C@H]1CC/C(COC(=O)c1cc3ccccc3s1)=C\CC[C@@]1(C)O[C@@H]21 | -60.6% (active)
15 | COc1ccc(OC)c(/C=N/Nc2ncnc3c2c(C)nn3C)c1 | 87.1%
16 | NC(=O)c1ccc(-c2c3ccccc3cc3c2ccc2ccccc23)cc1 | 56%
17 | NNc1nc(-c2cccnc2)nc2c1sc(=S)n2-c1ccccc1 | 89.6%
18 | CN(C)CC(C)(C)C(=O)/C=C/c1ccccc1 | 1.85% [25 µM] (active)
19 | Cc1ccc(Nc2cc(N)nc(N)n2)cc1Cl | 88.7%
20 | COc1ccc(CNc2c3ccccc3nc3ccccc23)cc1 | 63.4%

Row | SMILES | growth
21 | CN(c1cc2ncc(=O)[nH]c2cc1NC(N)=NCc1ccc(Cl)cc1)C1CCCCC1 | 67.9%
22 | Cc1cccc(CNc2c3ccccc3nc3ccccc23)c1 | 52%
23 | Fc1cc2c(cc1Cl)N(c1ncnc3ccc(-c4ccc5n[nH]nc5c4)cc13)CC2 | 69.5%
24 | CC(C)c1ccc(Cc2cnc(NC(=O)c3cc(Br)cs3)s2)cc1 | 48.2%
25 | O=C1Nc2ccc(C(=O)O)cc2/C1=N/c1nnc(Sc2ccccc2)s1 | 96.4%
26 | O=C(Nc1nc2ccc(C(=O)N3CCN(/C=C/c4ccccc4)CC3)cc2s1)c1ccc(NCCc2ccccc2)c([N+](=O)[O-])c1 | 63.2%
27 | O=C(c1ccncc1)N1N=C(c2ccc(Cl)cc2)C[C@H]1c1cn(-c2ccccc2)nc1-c1ccccc1 | 89.4%
28 | CCc1ccc(CCCC(=O)O)cc1 | 102%
29 | CSc1nc2ccccc2cc1/C=[N+](\[O-])c1ccccc1 | 56.6%
30 | NC(=O)CSc1oc(-c2ccccc2)nc1S(=O)(=O)c1ccc(Br)cc1 | 72.6%
31 | N#CC1=C(N)Oc2c(c(=O)[nH]c3ccc(Cl)cc23)C12C(=O)c1ccccc1C2=O | 92%
32 | CC/C(=C(/c1ccc(Cl)cc1)c1ccc(OCCN2CCCCC2)cc1)c1ccc(OC)cc1 | 86.5%
33 | NC(Cc1ccc(O)c([N+](=O)[O-])c1)C(=O)O (stereo not given) | 99.8%
34 | Nc1c(C(=O)Nc2ccncc2)sc2nc3c(cc12)C(O)CCC3 (stereo not given) | 95.1%
35 | COc1ccc(NC2=C(I)C(=O)c3ncccc3C2=O)cc1 | 14.7%
36 | CCOc1ccc(NC(=O)CSc2oc(-c3ccccc3)nc2S(=O)(=O)c2ccc(C)cc2)cc1 | 54.1%
37 | O=S(=O)(Nc1cc(F)cc(Cl)c1)c1ccc(-c2cnc(C3CC3)o2)cc1 | 59.5%
38 | CC1(C)COB(OCC(C)(C)COB2OCC(C)(C)CO2)OC1 | 100%
39 | O=C(Nc1ccccc1O)c1ccc(CNC(=O)c2sccc2Nc2ccnc(C(F)(F)F)c2)cc1 | 49.2%
40 | CCC(C)N(CCNc1cc(OC)cc2cccnc12)CC(C)C (stereo not given) | 96.4%

test system: SF-295 CNS; assay: as above; conditions: 10 µM unless noted

Row | SMILES | growth
41 | CCCCNC(=O)Oc1ccc(/C(=C(/C)Cc2ccc(OC)cc2)c2ccc(OCCN(CC)CC)cc2)cc1 | 86.6%
42 | Cc1nc2sc(C(=O)Nc3cccc(Br)c3)c(N)c2cc1C(O)c1ccccc1 (stereo not given) | 40.2%
43 | CCn1cc(C(=O)O)c(=O)c2cc(F)c(N3CCN(CC(=O)Nc4ccc(S(=O)(=O)Nc5nccc(C)n5)cc4)C(C)C3)c(F)c21 (stereo not given) | 104%
44 | C#CCOc1ccc2ncnc(Nc3ccc(NC(=O)C=C)cc3)c2c1 | 83.2%
45 | Nc1ncnc2c1C(c1ccc(Br)cc1)c1sc3c(F)cccc3c1O2 (stereo not given) | 102%
46 | N#Cc1nc(-c2ccc(Cl)cc2)oc1S(=O)(=O)N1CCN(c2ccc(F)cc2)CC1 | 101%
47 | CCn1c(SCC(=O)N/N=C(\C)c2ccc(Cl)cc2)nc2c1c(=O)n(C)c(=O)n2C | 101%
48 | Cc1ccc(C2=Nc3c(N)ncnc3NC(c3cccc(Nc4ccnc5cc(C(F)(F)F)ccc45)c3)C2)cc1 (stereo not given) | 25%
49 | CCCCCCCCCCCCCCCCCCOc1ccccc1CC(=O)OCC[N+](C)(C)C | 45.8%
50 | CC(C)C1=NOC(=O)C1=Cc1cn(-c2ccccc2)nc1-c1ccc(F)cc1 | 95.5%
51 | O=C(NNC(=O)c1ccc(NC(=O)c2ccccn2)cc1)Nc1ccc([N+](=O)[O-])cc1 | 98.9%
52 | CSc1nc2ccccc2cc1/C=C1/C=C(c2ccccc2)NC1=O | 67%
53 | CC(C)c1ccc(-n2c(=S)[nH]c3sc4cc(O)ccc4c3c2=O)cc1 | 103%
54 | C=C1C(=O)O[C@H]2[C@H]1CC/C(COC(=O)c1cc3ccccc3s1)=C\CC[C@@]1(C)O[C@@H]21 | 32%
55 | COc1ccc(OC)c(/C=N/Nc2ncnc3c2c(C)nn3C)c1 | 99.7%
56 | NC(=O)c1ccc(-c2c3ccccc3cc3c2ccc2ccccc23)cc1 | 46.1%
57 | NNc1nc(-c2cccnc2)nc2c1sc(=S)n2-c1ccccc1 | 98.1%
58 | CN(C)CC(C)(C)C(=O)/C=C/c1ccccc1 | 7.02% [25 µM] (active)
59 | Cc1ccc(Nc2cc(N)nc(N)n2)cc1Cl | 92.3%
60 | COc1ccc(CNc2c3ccccc3nc3ccccc23)cc1 | 39.1%

Row | SMILES | growth
61 | CN(c1cc2ncc(=O)[nH]c2cc1NC(N)=NCc1ccc(Cl)cc1)C1CCCCC1 | 95.8%
62 | Cc1cccc(CNc2c3ccccc3nc3ccccc23)c1 | 25.3%
63 | Fc1cc2c(cc1Cl)N(c1ncnc3ccc(-c4ccc5n[nH]nc5c4)cc13)CC2 | 91.7%
64 | CC(C)c1ccc(Cc2cnc(NC(=O)c3cc(Br)cs3)s2)cc1 | 9.99% (active)
65 | O=C1Nc2ccc(C(=O)O)cc2/C1=N/c1nnc(Sc2ccccc2)s1 | 102%
66 | O=C(Nc1nc2ccc(C(=O)N3CCN(/C=C/c4ccccc4)CC3)cc2s1)c1ccc(NCCc2ccccc2)c([N+](=O)[O-])c1 | 45.7%
67 | O=C(c1ccncc1)N1N=C(c2ccc(Cl)cc2)C[C@H]1c1cn(-c2ccccc2)nc1-c1ccccc1 | 78.8%
68 | CCc1ccc(CCCC(=O)O)cc1 | 98.5%
69 | CSc1nc2ccccc2cc1/C=[N+](\[O-])c1ccccc1 | 86.7%
70 | NC(=O)CSc1oc(-c2ccccc2)nc1S(=O)(=O)c1ccc(Br)cc1 | 80.7%
71 | N#CC1=C(N)Oc2c(c(=O)[nH]c3ccc(Cl)cc23)C12C(=O)c1ccccc1C2=O | 104%
72 | CC/C(=C(/c1ccc(Cl)cc1)c1ccc(OCCN2CCCCC2)cc1)c1ccc(OC)cc1 | 55.1%
73 | NC(Cc1ccc(O)c([N+](=O)[O-])c1)C(=O)O (stereo not given) | 117%
74 | Nc1c(C(=O)Nc2ccncc2)sc2nc3c(cc12)C(O)CCC3 (stereo not given) | 106%
75 | COc1ccc(NC2=C(I)C(=O)c3ncccc3C2=O)cc1 | 8.7% (active)
76 | CCOc1ccc(NC(=O)CSc2oc(-c3ccccc3)nc2S(=O)(=O)c2ccc(C)cc2)cc1 | 48.1%
77 | O=S(=O)(Nc1cc(F)cc(Cl)c1)c1ccc(-c2cnc(C3CC3)o2)cc1 | 22.4%
78 | CC1(C)COB(OCC(C)(C)COB2OCC(C)(C)CO2)OC1 | 97.4%
79 | O=C(Nc1ccccc1O)c1ccc(CNC(=O)c2sccc2Nc2ccnc(C(F)(F)F)c2)cc1 | 43.6%
80 | CCC(C)N(CCNc1cc(OC)cc2cccnc12)CC(C)C (stereo not given) | 110%
